Assay outcomes: PubChem BioAssay, National Center for Advancing Translational Sciences (NCATS)
Rows were chosen to be rich in hits. Some 19% of all compounds tested hit in one or more screens of this group.
HT1080NT lethal = kills 2HG-producing HT-1080-NT fibrosarcoma cells. AID 686970. HT-1080-NT fibrosarcoma viability, CellTiter-Glo ATP luminescence, 48 h. hit rate 1.6% among 360,000. Potency, µM (highest dose often 46.1 µM), for the others: top-dose activity, negative = less viability, most hits filed as cytotoxic;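 note: NT is the 2HG producing partner of a matched IDH1 knockdown line; potency is the fitted concentration of half-maximal effect; 0% = DMSO-treated cells and -100% = media-only wells without cells; nearly all actives have a fitted effect of over 55% in size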
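Read-out is CellTiter-Glo luminescence after 10 minutes at room temperature, following 48 hours' compound treatment of HT-1080-NT cells (750 cells/well, RPMI, 5% FBS, 37 degrees C).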
TDP1 cell CPT = DT40-hTDP1 cell growth loss with CPT | chicken DT40 Tdp1-/-;hTDP1 cells + 20 nM CPT, ATP luminescence, 48 h | Potency, µM (highest dose often 46.2 µM), without a hit: top-dose activity change, negative = growth inhibition, actives largely listed as inhibitors | hit rate 12% among 420,000 | AID 686979; note: potency is the fitted concentration of half-maximal effect; nearly all actives have a fitted effect of over 55% in size
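Chicken DT40 Tdp1-/- cells stably complemented with human TDP1 were seeded at 400 cells/well in medium containing 20 nM camptothecin, exposed to pin-transferred compounds, and grown at 37 °C for at least 48 hr. Viability was read as ATP luminescence.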
TDP1 cell noCPT = qHTS for Inhibitors of human tyrosyl-DNA phosphodiesterase 1 (TDP1): qHTS in cells in absence of CPT; hit rate 15% among 420,000; DT40 Tdp1-/- hTDP1 cells, no CPT, ATP luminescence, 48 h; Potency, µM (top dose mostly 46.2 µM), for inactives: at the highest dose activity change, negative = growth inhibition, usual class: inhibitors; note: potency is the fitted concentration of half-maximal effect; nearly all actives have a fitted effect of over 55% in size
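Chicken DT40 Tdp1-/- cells complemented with human TDP1, screened without camptothecin (DMSO vehicle only), 400 cells/well. Compounds pin-transferred, cells incubated at 37 °C for at least 48 hr. Growth read as ATP-dependent luminescence (CellTiter-Glo, 30 min at RT).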
uPA generation = cell surface uPA generation inhibition; cell surface uPA generation assay, qHTS; Potency, µM (highest dose often 38.3 µM), without a hit: at the top dose activity change, negative = inhibition, hits mostly inhibitors; hit rate 0.31% among 330,000; active = well fitted inhibition curve with a large enough effect; inconclusive = small, poorly fitted or top-dose-only effect; inactive = no such curve, though single readings can be large or run the other way; tested in mouse RAW 264.7 cells; note: potency is the fitted concentration of half-maximal effect; nearly all actives have a fitted effect of over 55% in size
IL1B secr inh = inflammasome signaling inhibition, IL-1 beta readout; AID 743279; THP-1 LPS/ATP IL-1B secretion, AlphaLISA, 16 h; stronger effect = lower value; activity change, % at 57.5 µM; hit rate 4.7% among 360,000; in the data active = activity change below about -50%; inconclusive = mostly about -30% to -49%
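Secreted IL-1B measured by AlphaLISA bead assay after 16 h compound exposure of THP-1 cells; compounds (final up to 57.5 uM) added 1 h before LPS (250 ng/mL) and ATP (1.25 mM) stimulation; lower signal means less secretion.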
HT1080 IDH1KD tx = kills HT-1080 cells with IDH1 knockdown; AID 686971; hit rate 2% among 360,000; Potency, µM (doses to about 46.1 µM), for inactives: at the top dose activity, negative = toxicity, usual class: cytotoxic; HT-1080 IDH1 knockdown viability, ATP luminescence, 48 h;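 note: potency is the fitted concentration of half-maximal effect; 0% = DMSO wells and -100% = cell-free medium wells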
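Luminescent ATP read-out (CellTiter-Glo, 10 min at room temperature) after 48 h compound exposure at 37 °C gave viability of IDH1-knockdown HT-1080 cells. Activity was normalised to DMSO and cell-free wells, then fitted as concentration-response curves.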
Numbers without * were called inactive; i = inactive; ? = inconclusive; / = no result shown. Unless noted, calls come from the whole dose curve; as a rule, active = well fitted curve in the direction sought with a large enough effect; inconclusive = small, poorly fitted or top-dose-only effect, or another doubt; inactive = no such curve, though single readings can be large; an effect the other way counts as inactive or inconclusive. Unless noted, % is set by controls: 0 for no effect and ±100 for the full control effect.

SMILES	HT1080NT lethal	TDP1 cell CPT	TDP1 cell noCPT	uPA generation	IL1B secr inh	HT1080 IDH1KD tx
CN1CCN(c2ccc(CNC(=O)C3Cc4c(-c5ccc6c(c5)OCO6)ccnc4O3)cc2)CC1 (configuration not stated)	-26%	-10%	?	/	-27	-28%
NCCNC[C@@H]1COC2(CCCCCCCCCCC2)O1	15µM*	?	23µM*	-11%	-68*	?
C[C@H](CO)N1C[C@H](C)[C@H](CN(C)S(=O)(=O)c2ccc3ccccc3c2)OCc2cnnn2CCCC1=O	-2%	?	?	/	-23	0%
COc1ccc(N=Nc2cc(C)ccc2O)cc1	-4%	-23%	1%	?	-8	0%
O=C(CN(C(=O)CCC(=O)Nc1nccs1)c1cccc(C(F)(F)F)c1)NCC1CCCO1 (configuration not stated)	-1%	11%	?	1%	-4	7%
COc1ccc(-c2c[n+](CC(=O)c3cccs3)c3n2CCC3)cc1	-9%	26µM*	16µM*	5%	-29	-15%
COC(=O)c1cc(C)nc2c1c(C)nn2-c1ccccc1	5%	-1%	-1%	1%	13	6%
CCOC(=O)c1ccc2nc(C)cc(Nc3ccc(OC(C)C)cc3)c2c1	/	23µM*	18µM*	/	/	/
COc1nc(C#N)nc(N2CCCCC2)n1	/	?	20µM*	/	/	/
Cc1cc(C)c(OCC(=O)OCC(=O)NCc2ccco2)c(C)c1	6%	-4%	-7%	/	28	5%
CCOC(=O)c1ccccc1NC(=O)CN1C(=O)CCS(=O)(=O)c2ccccc21	-6%	23µM*	21µM*	10%	-6	6%
Cc1ccccc1S(=O)(=O)Oc1cccc2c(O)cccc12	0%	-12%	-4%	19%	16	-1%
CCN1CCC(N(Cc2cccc(OC)c2)C(=O)Nc2ccc(C)cc2Cl)CC1	/	?	18µM*	/	/	/
COc1ccc(N2C(=O)C3C(c4ccc(C(=O)O)cc4)NC(Cc4ccccc4)(C(=O)O)C3C2=O)c([N+](=O)[O-])c1 (configuration not stated)	14%	5%	19%	3%	0	13%
C=CC[C@H](CC(=O)N[C@H](CO)Cc1ccccc1)C(=O)N[C@H](COC(=O)[C@@H](CC=C)CC(=O)OC(C)(C)C)Cc1c[nH]c2ccccc12	-8%	?	?	2%	-28	-10%
CCOc1ccc2[nH]c(=O)c(CN(CCN3CCCC3)C(=S)Nc3ccccc3OCC)cc2c1	?	?	23µM*	-27%	-101*	?
CC(c1ccco1)N(C(=O)C12CC3CC(CC(C)(C3)C1)C2)c1ccccn1 (configuration not stated)	0%	16µM*	21µM*	-2%	0	-3%
COc1ccccc1C(=O)Nc1c(C(=O)NC(C)(C)C)oc2ccccc12	/	?	23µM*	/	/	/
O=C(N=C1SC2CS(=O)(=O)CC2N1Cc1ccccc1)C1CC1 (configuration not stated)	2%	-21%	7%	/	30	7%
CCC(C)(C)NC(=O)C(c1ccccc1)N(Cc1cccs1)C(=O)Cn1nnc2ccccc21 (configuration not stated)	1%	18µM*	?	-5%	-9	1%
Cc1cc(S(=O)(=O)Nc2cc3c(cc2N2CCOCC2)n(C)c(=O)c(=O)n3C)ccc1F	/	-15%	-26%	/	/	/
COc1cc(C(=O)Nc2cc3c(cc2N2CCCCC2)n(C)c(=O)n3C)cc(OC)c1OC	?	21µM*	15µM*	6%	-1	1%
CCN(CC(=O)Nc1cccc(OC)c1)CC(=O)Nc1ccc(C)cc1Cl	15%	?	?	-5%	-23	11%
CC(C)(C)C(=O)CSc1ncnc2c1cnn2Cc1ccccc1	-7%	-11%	15µM*	4%	-3	-13%
COc1cccc(OC)c1C(=O)NCCSC1CCCCC1	1%	13µM*	18µM*	13%	-1	3%
SMILES	HT1080NT lethal	TDP1 cell CPT	TDP1 cell noCPT	uPA generation	IL1B secr inh	HT1080 IDH1KD tx
COc1ccc(N(C(=O)CNC(=O)c2ccco2)C(C(=O)NCC2CCCO2)c2ccccc2)cc1 (configuration not stated)	6%	14%	5%	-4%	13	12%
COC(=O)c1scc(-c2ccc(C)cc2)c1S(=O)(=O)Nc1ccc(OC(F)(F)F)cc1	/	-7%	-9%	/	/	/
COc1ccc(NC(=O)NNC(=O)COc2ccc3ccccc3c2)cc1	8%	5%	12%	0%	i	-3%
O=C(Nc1ccc2c(c1)OCCO2)C(C1CC1)N1CCN(c2ccc(C(F)(F)F)cn2)CC1 (configuration not stated)	-27%	?	?	/	-9	-29%
CCc1nc2c(OCc3ccccc3C(=O)OC)cccn2c1N(C)C(=O)Nc1ccccc1OC	-7%	?	?	/	-27	-30%
CCOC(=O)[C@H]1[C@H]2COc3ccccc3[C@@H]2N2C(=O)CN(Cc3ccc(C)cc3)C(=O)[C@@]12C	-15%	2%	-11%	9%	-5	2%
CCOc1ccccc1CNC(=O)c1nn(C)c2c1CS(=O)(=O)c1ccccc1-2	3%	18µM*	?	3%	5	-1%
CC(=O)Nc1cccc(Oc2ncnc3scc(-c4ccccc4)c23)c1	-29%	?	10µM*	-8%	-53*	-16%
O=C(Nc1ccccc1Cl)OC1CCCCC1	-17%	4%	?	1%	-9	-2%
Cc1ccc(CN(CC(O)COc2cccc3[nH]cc(C)c23)C(C)(C)C)cc1 (configuration not stated)	?	21µM*	?	6%	-2	-17%
O=C(Nc1ccc(Oc2cccnc2)cc1)C1CCN(Cc2cccc(Cl)c2)CC1	-22%	18µM*	?	-21%	12	?
Cc1ccc(NC(=O)N(Cc2cn(C)c3ccccc23)C2CCCCC2)cc1C	/	5.8µM*	5.2µM*	/	/	/
CN1CCN(S(=O)(=O)c2cccc(C(=O)NCCOc3ccccc3F)c2)CC1	-5%	-12%	-8%	2%	-5	-6%
CC(C)(C)OC(=O)N1CCC(c2c(C(=O)NCc3ccccn3)cnn2-c2ccccc2Cl)CC1	/	?	-29%	/	/	/
COc1ccc(C(=O)OCC(=O)N(Cc2ccccc2)Cc2ccccc2)c(O)c1	2%	?	18µM*	/	17	2%
